Bioassay records: PubChem, National Center for Advancing Translational Sciences (NCATS)
Most compounds without a hit are left out; they make up all but 7.3% or so of the library.
KinaseGlo FLuc: blocks Kinase-Glo luciferase, a counter-screen artifact | Q27757 | Kinase-Glo luciferase, ATP luminescence, 8 min | Potency, µM (doses to about 38.3 µM), for the others: at the highest dose activity change, negative = inhibition, usual class: inhibitors | 0.28% of 200,000 active; note: % is set by controls: 0 for no effect and ±100 for the full control effect; nearly all actives have a fitted effect of over 60% in size
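Luminescence was the read-out, taken after 8-minute incubation at ambient temperature. Luciferase turned over luciferin with 10 uM ATP in imidazole pH 7.2 buffer containing KCl, MgCl2, Tween 20 and BSA.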
ELG1 genotoxic: inducers of genotoxicity in HEK293T ELG1-luciferase cells; HEK293T ELG1-luciferase reporter, luminescence, 16 h; Potency, µM (top dose mostly 46 µM), inactives show at the top dose activity change, positive = activation, most hits filed as activators; 1.3% of 330,000 active; AID 504466; note: % of control where 0% means no effect; nearly all actives have a fitted effect of over 60% in size
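Luminescence read-out: rising ELG1-luciferase signal, reflecting elevated ELG1 protein under genetic stress, flags genotoxic compounds. Cells were treated for 16 hr at 37 °C before ONE-Glo detection.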
FLuc modulator: inhibits or activates purified firefly luciferase, miR-21 counter-screen; AID 588342; 6.9% of 360,000 active; purified FLuc, Km substrates, luminescence inhibition; Potency, µM (titrated, usually from 57.5 µM), for inactives: at the top dose activity change, negative = inhibition, usual class: inhibitors; P08659;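 note: plate controls were vehicle for no effect and reference inhibitor for full effect; nearly all actives have a fitted effect of over 55% in size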
Target sequence (P08659 whole entry, looked up): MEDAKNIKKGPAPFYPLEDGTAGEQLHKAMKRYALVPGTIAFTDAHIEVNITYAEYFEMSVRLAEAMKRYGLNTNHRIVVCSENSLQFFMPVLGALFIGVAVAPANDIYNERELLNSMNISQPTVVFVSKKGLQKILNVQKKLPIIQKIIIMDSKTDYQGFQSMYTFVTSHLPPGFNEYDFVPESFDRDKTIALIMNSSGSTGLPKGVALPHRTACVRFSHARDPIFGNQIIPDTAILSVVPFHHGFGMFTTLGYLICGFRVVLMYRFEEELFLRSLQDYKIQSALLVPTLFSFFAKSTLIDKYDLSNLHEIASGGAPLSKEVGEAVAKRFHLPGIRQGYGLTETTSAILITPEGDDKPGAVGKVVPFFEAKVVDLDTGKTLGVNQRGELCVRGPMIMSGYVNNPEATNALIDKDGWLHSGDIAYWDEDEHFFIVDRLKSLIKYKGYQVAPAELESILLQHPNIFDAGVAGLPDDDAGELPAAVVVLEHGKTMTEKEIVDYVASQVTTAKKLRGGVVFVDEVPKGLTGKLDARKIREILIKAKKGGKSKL
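Purified P. pyralis luciferase, 10 nM final, with Km-level 10 uM D-luciferin and 10 uM ATP in 50 mM Tris acetate pH 7.5, 10 mM Mg acetate, 0.01% Tween-20, 0.05% BSA; 6-point qHTS titration about 60 µM downward; luminescence read.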
SMN2 splice up: SMN2 splice variant enhancement | 2.8% of 210,000 active | AID 1458 | HEK293 SMN2-luciferase splicing reporter, luminescence, 30-36 h | Potency, µM (titrated, usually from 46.1 µM), for inactives: at the highest dose activity change, positive = activation, actives largely listed as activators; note: % of control where 0% means no effect; nearly all actives have a fitted effect of over 55% in size
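HEK293 cells carry an SMN2 minigene-luciferase reporter in which exon 7 inclusion puts luciferase in frame. Cells were seeded at 2000 cells/well, attached for 10-12 hours, then exposed to compounds for 30-36 hours at 37C before ONE-Glo luminescence.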
NPC1 prom act: activates the NPC1 promoter; Potency, µM (highest dose often 9.22 µM), for the others: at the top dose activation, hits mostly activators; Huh7 NPC1 promoter luciferase reporter, 24 h; 2.4% of 320,000 active; note: % of control where 0% means no effect; nearly all actives have a fitted effect of over 60% in size
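NPC1 promoter–luciferase Huh7 cells; 24 h compound; luminescence.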
Rab9 promoter act: Rab9 promoter activation. 2.8% of 320,000 active. Huh7 Rab9 promoter-luciferase reporter, luminescence, 24 h. Potency, µM (doses to about 9.22 µM), inactives show at the highest dose activation, negative = inhibition, hits mostly activators; note: % of control where 0% means no effect; nearly all actives have a fitted effect of over 60% in size
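Cells were plated at 1500 per well in reduced-serum medium with 10% FBS and left 2 h. Compound in DMSO was then added for 24 h at 37 °C. Reporter signal was read by luminescence after 10 min with luciferase detection reagent.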
An asterisk follows results filed as active; ? = inconclusive; / = no result shown; ! = not confirmed by another sample; [ ] = another dose, or the depositor's remark. Calls come from the whole dose curve; as a rule, active = well fitted curve in the direction sought with a large enough effect; inconclusive = small, poorly fitted or top-dose-only effect, or another doubt; inactive = no such curve, though single readings can be large; an effect the other way counts as inactive or inconclusive. Potency is the fitted concentration of half-maximal effect.

SMILES | KinaseGlo FLuc | ELG1 genotoxic | FLuc modulator | SMN2 splice up | NPC1 prom act | Rab9 promoter act
O=C(N/N=C/C(Br)=C/c1ccccc1)NC1CCCCC1 | 5% | ? | ? | 29% | 10% | 23%
Cc1nnc(Nc2ccc(C(=O)NCCO)cc2)c2ccccc12 | -10% | 1% | -2% | -3% | 1% | 4%
O=C(N/N=C/c1ccc(O)cc1)c1cc(-c2ccccc2)nc2ccccc12 | / | 0% | 5.4µM* | / | 0% | 6%
Cc1ccc(Cl)cc1N1CCN(C(=O)c2cn(C)c3ccc(S(=O)(=O)N4CCC(C)CC4)cc3c2=O)CC1 | / | / | 2% | 7% | / | /
Cc1oc(-c2cccc(F)c2)nc1CN1CCCCC1CCn1cccn1 (centres undefined) | 0% | -5% | 1% | / | -3% | 11%
C[n+]1ccc(/C=C/c2ccccc2O)c2ccccc21 | 9% | -12% | -15% | -38% | -6% | -6%
COc1c(C)cc(S(=O)(=O)Nc2cccc(-c3ccc(N4CCOCC4)nn3)c2)c(C)c1C | / | / | 15µM* | / | / | /
Cc1noc(C)c1S(=O)(=O)N1CCCC(C(=O)c2cccc(OC(C)C)c2)C1 (centres undefined) | 0% | -8% | 4% | / | -9% | -10%
CCc1ccc(OCC(=O)O/N=C(\N)c2cccnc2)cc1 | / | 8% | ? | / | 3% | 17%
O=c1[nH]c(=O)n([C@H]2C[C@H](O)[C@@H](CO)O2)cc1Br | 2% | 12% | 3% | 10µM* | 6%[46.1 µM] | 27%[46.1 µM]
CCOC(=O)c1[nH]c(C)c(CCC(=O)Nc2cccc(SC)c2)c1C | / | / | -16% | / | / | /
COc1cc(OC)cc(C(=O)NCC(=O)OCc2nc3ccccc3s2)c1 | -8% | ? | 9.5µM* | / | 14% | ?
S=C(NCc1ccccn1)Nc1ccccc1Cl | 0% | 15% | -6% | ? | 13% | ?
CCOC(=O)c1sc(=NC(=O)COc2ccccc2)n(C)c1C | 2% | ? | ? | ? | ? | 3.2µM*
C#CCn1c(/C=C/c2ccc(Cl)cc2)nc2ccccc21 | / | / | 0.19µM* | 2.5µM* | / | /
COc1ccc(C(=O)Nc2ccc3c4c(cccc24)CC3)cc1 | 8% | 12% | 15µM* | 0% | ? | ?
COc1ccccc1C(=O)CSc1nnc(-c2ccco2)o1 | 3% | 9% | -16% | 10% | 9% | ?
COc1cc(NC(=O)C2CCCCC2)c2ncccc2c1 | -2% | 2% | 15µM* | -6% | 6% | 16%
C#CCSc1ncc(-c2ccccc2)cn1 | -4% | 12% | ? | 3% | 19% | ?
CC1CCC(NC(=O)C2CCN(S(=O)(=O)c3cccc4nonc34)CC2)CC1 (centres undefined) | / | -1% | 4% | / | 0% | -1%
CCC(Sc1nc2ccccc2o1)C(=O)O (centres undefined) | 0% | 4% | ? | -4% | -1% | 5%
Cc1cc2ncn(/N=C/c3ccc(-c4ccccc4)o3)c2cc1C | -3% | -4% | 24µM* | 16% | -2% | 8%
O=C(N/N=C/c1cc([N+](=O)[O-])ccc1O)c1ccc2c(c1)OCCO2 | -1% | ? | ? | -96% | -9% | -11%
Cc1nn(-c2ccccc2)c2c1C(c1cccs1)C(C#N)=C(N)O2 (centres undefined) | -2% | -2% | 15µM* | -3% | 2% | -1%
O=C(Nc1ccc(Oc2ccc(Cl)cc2)cc1)c1ncn[nH]1 | -4% | -3% | -3% | -20% | 0% | 4%
SMILES | KinaseGlo FLuc | ELG1 genotoxic | FLuc modulator | SMN2 splice up | NPC1 prom act | Rab9 promoter act
CCOC(=O)c1sc(NC(=O)C2CCC2)cc1C | -5% | ? | 12µM* | 16µM* | ? | ?
COc1ccccc1C(=O)NCCc1nc2ccccc2n1C | 1% | 0% | 6% | -1% | -4% | -5%
CC(=NNC(=O)c1cccs1)c1ccc2c(c1)OCCO2 | / | 16µM* | / | / | / | /
N#Cc1nc(-c2ccc(OCc3ccccc3)cc2)oc1NCc1ccco1 | -1% | 16% | -4% | -2% | 9% | 10%
CCOc1ccc(OCc2cccc(C(=O)N3CCCC3)c2)cc1 | -4% | 0.65µM* | 3µM* | 2.8µM* | 0.35µM* | 0.45µM*
Brc1ccc(-c2cn3cc(Cc4ccccc4)sc3n2)cc1 | / | / | 0.34µM* | 8% | / | /
COc1ccc(S(=O)(=O)N2CCN(CCC(=O)Nc3ccccc3F)CC2)cc1 | 18% | -1% | 0% | 2% | 1% | 1%
O=C(COc1ccccc1Cl)N1CCc2ccccc21 | / | 9.2µM* | 6.7µM* | / | 2µM* | 1.3µM*
COc1cccc(NC(=O)c2cccs2)c1 | -4% | 16µM* | 17µM* | 13µM* | ? | ?
COC(=O)c1ccccc1NC(=O)NC1CCCC1 | / | 3% | -5% | / | 3% | 1%
COc1cccc(C(=O)COc2ccc3c(C)c(Cc4ccccc4)c(=O)oc3c2)c1 | 1% | -2% | 0% | -59% | -3% | -11%
Cc1ccc(C)c(CN2C(=O)CSc3ccc(C(=O)NCc4ccc(F)cc4)cc32)c1 | / | / | -1% | -5% | / | /
COc1cccc(/C=C/c2ccc3cccc(O)c3n2)c1OC | / | 18µM* | 2.7µM* | / | 3.5µM* | ?
CN(CC(=O)Nc1ccc(Cl)c(C(F)(F)F)c1)C(=O)c1cn2ccccc2n1 | / | 23µM* | ? | / | -5% | -1%
CC(C)CC1NC(=O)N(CC(=O)c2ccc3c(c2)OCCO3)C1=O (centres undefined) | 7% | ? | 11µM* | 13µM* | 2.8µM* | 1.1µM*
S=C(NCc1cccnc1)Nc1ccc(Oc2ccc(Cl)cc2)cc1 | / | -11% | -3% | / | 2% | -2%
Cc1ccc(/C=N/NC(=O)CNC(=O)c2cccs2)o1 | -4% | 1% | -3% | 1% | 0% | 3%
CC(C)C(=O)Nc1nc2ccc(S(C)(=O)=O)cc2s1 | -1% | -2% | ? | 27% | 14% | 18%
Cn1cccc1/C=N/NC(=O)c1cc2ccccc2cc1O | / | ? | 19µM* | / | ? | ?
COc1ccccc1C(=O)C1CCCN(C(=O)c2cn3cc(Cl)ccc3n2)C1 (centres undefined) | -3% | 3% | 13µM* | / | -4% | -3%
Cc1ccc(C)c(OCC(=O)O/N=C(\N)c2ccccn2)c1 | -6% | ? | 17µM* | ? | 3.2µM* | ?
Cc1cc(C(=O)COc2ccc(Cl)cc2Br)c(C)n1C | 4% | 10% | 21µM* | 7% | 28% | ?
